# Laboratory results published in the supplement of paper PMC6135742.
# Where a name gives a salt, the structure may show the parent alone. ± gives the standard deviation of the averaged measurements. Whole data set: some 2,600 compounds, median “MBP+ mature oligodendrocyte number relative to DMSO vehicle control” near -0.34, cut for the highest 2% near 13. The sample as a whole holds a higher share of the highest values than the screen did.
# Test system: jimpy (Plp1 jimpy) mouse iPSC-derived oligodendrocyte progenitor cells
# Assay: MBP+ mature oligodendrocyte number relative to DMSO vehicle control (SDs above negative control mean); higher = more surviving jimpy oligodendrocytes (rescue)
# Conditions: 10 µM; 3 days
# 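Further: 10 µM single dose with 3-day oligodendrocyte differentiation.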
row,Compound,MBP+ mature oligodendrocyte number
1,O=c1sn(-c2cccc3ccccc23)c(=O)n1Cc1ccccc1 [Tideglusib],-0.769
2,NNC(=O)CSc1nc2scc(-c3ccccc3)c2c(=O)n1-c1ccccc1,-0.637
3,OC(CCN1CCCCC1)(c1ccccc1)C1CC2C=CC1C2 (centres undefined) [Biperiden HCl],13.7
4,OC(CCN1CCCCC1)(c1ccccc1)C1CC2C=CC1C2 (centres undefined) [Biperiden hydrochloride],2.59
5,OC(CCN1CCCCC1)(c1ccccc1)C1CCCCC1 (centres undefined) [Trihexyphenidyl hydrochloride],-0.104
6,O=c1cc(-c2cccc3c2Sc2ccccc2S3)oc(N2CCOCC2)c1,-3.99
7,C[N+]1(C)CCC(OC(=O)C(c2ccccc2)c2ccccc2)CC1,0.467
8,O=C(O)c1ccccc1 [Benzoic Acid],0.66
9,C[N+]1(C)CCC(OC(=O)C(c2ccccc2)c2ccccc2)CC1 [4-DAMP methiodide],2.86
10,C[N+]1(C)CCC(=C(c2ccccc2)c2ccccc2)CC1 [Diphemanil Methylsulfate],19.2
11,C=C1CC[C@H](O)C/C1=C/C=C1\CCC[C@]2(C)[C@@H]([C@H](C)/C=C/[C@H](C)C(C)C)CC[C@@H]12 [Vitamin D2],21.5
12,C=C1/C(=C\C=C2/CCC[C@]3(C)[C@@H]([C@H](C)/C=C/[C@H](C)C(C)C)CC[C@@H]23)C[C@@H](O)C[C@@H]1O [Doxercalciferol],8.14
13,C=C1CC[C@H](O)C/C1=C/C=C1\CCC[C@]2(C)[C@@H]([C@H](C)CCCC(C)C)CC[C@@H]12 [Vitamin D3],5.56
14,CCCCCCCCCCCCCCSCC(=O)O [Tetradecylthioacetic acid],0.00298
15,CCCCC(F)(F)[C@@]1(O)CC[C@H]2[C@@H](CC(=O)[C@@H]2CCCCCCC(=O)O)O1 [Lubiprostone],25.2
16,CCCCC[C@H](O)/C=C/[C@H]1[C@H](O)CC(=O)[C@@H]1CCCCCCC(=O)O [Alprostadil],0.793
17,Cc1cnc(-c2cc(N3CCN(C(=O)CCS(C)(=O)=O)CC3)ncc2Cl)c(C)c1,0.184
18,CC(NCCc1ccc(O)cc1)C(O)c1ccc(O)cc1 (centres undefined) [Ritodrine hydrochloride],1.15
19,CC(C)(C(=O)O)c1ccc(C(O)CCCN2CCC(C(O)(c3ccccc3)c3ccccc3)CC2)cc1 (centres undefined) [Fexofenadine hydrochloride],0.659
20,CC(C(O)c1ccc(O)cc1)N1CCC(Cc2ccccc2)CC1 (centres undefined) [Ifenprodil Tartrate],20.3
21,C[C@@H](CN1CCC(Cc2ccccc2)CC1)[C@@H](O)c1ccc(O)cc1 [Ro 25-6981 hydrochloride],14.6
22,CC(C)(C(=O)O)c1ccc(C(O)CCCN2CCC(C(O)(c3ccccc3)c3ccccc3)CC2)cc1 (centres undefined) [Fexofenadine HCl],1.53
23,C[C@H](N[C@@H](CCc1ccccc1)C(=O)O)C(=O)N1CCC[C@H]1C(=O)O [Enalaprilat dihydrate],0.574

row,Compound,MBP+ mature oligodendrocyte number
1,CC(C)(C)c1ccc(C(O)CCCN2CCC(C(O)(c3ccccc3)c3ccccc3)CC2)cc1 (centres undefined) [Terfenadine],< -3.85
2,CC(NCCc1ccc(O)cc1)C(O)c1ccc(O)cc1 (centres undefined) [Ritodrine HCl],-0.164
3,CC(C(O)c1ccc(O)cc1)N1CCC(Cc2ccccc2)CC1 (centres undefined) [Ifenprodil tartrate],8.03
4,C[C@H](N[C@@H](CCc1ccccc1)C(=O)O)C(=O)N1CCC[C@H]1C(=O)O [Enalaprilat Dihydrate],-0.467
5,CC(=Cc1ccc(C(=O)O)cc1)c1ccc2c(c1)C(C)(C)CCC2(C)C,0.539
6,O=C(/C=C/c1ccc(CN(CCO)CCc2c[nH]c3ccccc23)cc1)NO [LAQ824 (Dacinostat)],< -6.7
7,CC(C)(C)[N+]([O-])=Cc1ccc(S(=O)(=O)O)cc1S(=O)(=O)O,2.35
8,CC(C)c1cc(-c2ccc(F)c3ccccc23)nc(N)n1,6.85
9,Nc1ccc2ncnc(NCCc3ccc(Oc4ccccc4)cc3)c2c1,< -6.35
10,N#C/C(=C1/SC[C@@H](c2ccc(Cl)cc2Cl)S1)n1ccnc1 [Luliconazole],19.8
11,CC(=O)O[C@]1(C(C)=O)CC[C@H]2[C@@H]3C=C(Cl)C4=CC(=O)[C@@H]5C[C@@H]5[C@]4(C)[C@H]3CC[C@@]21C [Cyproterone acetate],3.38
12,CC(=O)O[C@]1(C(C)=O)CC[C@H]2[C@@H]3C=C(Cl)C4=CC(=O)[C@@H]5C[C@@H]5[C@]4(C)[C@H]3CC[C@@]21C [Cyproterone Acetate],21.5
13,CC(=O)OCC(=O)[C@@]1(O)CC[C@H]2[C@@H]3CCC4=CC(=O)CC[C@]4(C)[C@H]3C(=O)C[C@@]21C [Cortisone 21-acetate],-0.825
14,CC(=O)O[C@]1(C(C)=O)CC[C@H]2[C@@H]3C=C(C)C4=CC(=O)CC[C@]4(C)[C@H]3CC[C@@]21C [Megestrol Acetate],15.4
15,CC(=O)OCC(=O)[C@@]1(O)CC[C@H]2[C@@H]3CCC4=CC(=O)CC[C@]4(C)[C@H]3C(=O)C[C@@]21C [Cortisone acetate],-0.164
16,CC(=O)S[C@@H]1CC2=CC(=O)CC[C@]2(C)[C@H]2CC[C@@]3(C)[C@@H](CC[C@@]34CCC(=O)O4)[C@H]12 [Spironolactone],1.84 ± 1.7
17,CC(=O)O[C@]1(C(C)=O)CC[C@H]2[C@@H]3C[C@H](C)C4=CC(=O)C=C[C@]4(C)[C@@]3(F)[C@@H](O)C[C@@]21C [Fluorometholone Acetate],10.3
18,CC(=O)O[C@]1(C(C)=O)CC[C@H]2[C@@H]3C[C@H](C)C4=CC(=O)CC[C@]4(C)[C@H]3CC[C@@]21C [Medroxyprogesterone acetate],16.5
19,C[C@]12CCC(=O)C=C1CC[C@@H]1[C@@H]2CC[C@@]2(C)[C@H]1CC[C@]2(O)C(=O)CO [Cortexolone],0.431
20,CC(C)CCN1c2nc(Nc3cc(F)c(O)c(F)c3)ncc2N(C)C(=O)C1C (centres undefined),< -6.01
21,O=C(O)CP(=O)(O)O [Phosphonoacetic acid],-0.64
22,"O=C(O)c1cc(=O)c2c(Cl)cc(Cl)cc2[nH]1 [5,7-Dichlorokynurenic acid]",-0.544
23,COC(=O)C1=CO[C@@H](O)[C@@H]2C(CO)=CC[C@H]12 [Genipin],3.27 ± 0.9

row,Compound,MBP+ mature oligodendrocyte number
1,C=CC(=O)Nc1cccc(Nc2nc(Nc3ccc(Oc4ccnc(C(=O)NC)c4)cc3)ncc2F)c1,-6.27
2,CN1CCN(C(=O)c2cc3cc(Cl)ccc3[nH]2)CC1,1.14
3,N[C@@H](CC(=O)N1CCn2c(nnc2C(F)(F)F)C1)Cc1cc(F)c(F)cc1F [Sitagliptin phosphate monohydrate],0.184
4,NCCOc1cc(C(=O)Nc2cc(OCCN)c3ccccc3n2)nc(C(=O)Nc2cc(OCCN)c3ccccc3n2)c1 [Pyridostatin trifluoroacetate salt],-3.78
5,COc1ccccc1CN[C@H]1CCCN[C@H]1c1ccccc1,-0.711
6,CSc1c(C)c(SC)n2ccncc12 [Oltipraz metabolite M2],-2.35
7,CC(C)NC[C@H](O)COc1ccc(CCOCC2CC2)cc1 [Levobetaxolol HCl],9.7
8,CN(C)C(=O)Nc1cccc(-c2ccc(N(C)C)cc2)c1 [Atglistatin],6.21
9,COc1cc2c[n+](C)c3c4cc5c(cc4ccc3c2cc1OC)OCO5 [Nitidine chloride],< -4.47
10,N#CC1(c2ccc(NC(=O)c3cccnc3NCc3ccncc3)cc2)CCCC1 [Apatinib],2.86
11,CN(C/C=C/C#CC(C)(C)C)Cc1cccc2ccccc12 [Terbinafine HCl],4.54
12,COc1ccc(CNCc2cccc3ccccc23)cc1,-1.56
13,CN(Cc1ccc(C(C)(C)C)cc1)Cc1cccc2ccccc12 [Butenafine HCl],21.1
14,CN(C/C=C/C#CC(C)(C)C)Cc1cccc2ccccc12 [Terbinafine],1.87
15,C[C@H]1C[C@H]2[C@@H]3CCC4=CC(=O)C=C[C@]4(C)[C@@]3(F)[C@@H](O)C[C@]2(C)[C@@]1(O)C(=O)CO [Betamethasone],6.53 ± 6.4
16,CCC(=O)O[C@]1(C(=O)CCl)[C@@H](C)C[C@H]2[C@@H]3C[C@H](F)C4=CC(=O)C=C[C@]4(C)[C@@]3(F)[C@@H](O)C[C@@]21C [Halobetasol Propionate],21.4
17,CCC(=O)O[C@]1(C(=O)SCF)[C@H](C)C[C@H]2[C@@H]3C[C@H](F)C4=CC(=O)C=C[C@]4(C)[C@@]3(F)[C@@H](O)C[C@@]21C [Fluticasone propionate],8.9
18,C[C@@H]1C[C@H]2[C@@H]3C[C@H](F)C4=CC(=O)C=C[C@]4(C)[C@@]3(F)[C@@H](O)C[C@]2(C)[C@@]1(O)C(=O)CO [Flumethasone],8.94
19,CCC(=O)OCC(=O)[C@@]1(OC(=O)CC)[C@@H](C)C[C@H]2[C@@H]3CCC4=CC(=O)C=C[C@]4(C)[C@@]3(Cl)[C@@H](O)C[C@@]21C [Beclomethasone dipropionate],7.8
20,CCC(=O)O[C@]1(C(=O)CCl)[C@@H](C)C[C@H]2[C@@H]3CCC4=CC(=O)C=C[C@]4(C)[C@@]3(F)[C@@H](O)C[C@@]21C [Clobetasol propionate],12.8
21,CO[C@H]1C(=O)[C@]2(C)[C@@H](OC)C[C@H]3OC[C@@]3(OC(C)=O)[C@H]2[C@H](OC(=O)c2ccccc2)[C@]2(O)C[C@H](OC(=O)[C@H](O)[C@@H](NC(=O)OC(C)(C)C)c3ccccc3)C(C)=C1C2(C)C [Cabazitaxel],-3.71
22,C=CCN1CCc2c(cc(O)c(O)c2Br)[C@@H](c2ccccc2)C1 [R(+)-6-Bromo-APB hydrobromide],-2.95
23,Cc1ccc(C(=O)NCCCCCC(=O)Nc2ccccc2N)cc1,-5.76
